# Data as given in publication PMC7862700, “An all-to-all approach to the identification of sequence-specific readers for epigenetic DNA modifications on cytosine”.
# Columns and labels:
# Assay in all cases: DAPPL (digital affinity profiling via proximity ligation, sequencing); 10 mM Tris-HCl pH 7.5, 50 mM NaCl, 1 mM DTT, 4% glycerol, room temperature, 30 min; GST-TFs on glutathione beads, 16-mer random dsDNA library, 0.1% formaldehyde crosslink after washing; high values mean tight binding
# [1] = molecular target: T1, FLI1 (Homo sapiens, UniProt Q01543 1-452); settings: protein: recombinant; tags: N-terminal GST; dsDNA, one strand shown
# T1 sequence: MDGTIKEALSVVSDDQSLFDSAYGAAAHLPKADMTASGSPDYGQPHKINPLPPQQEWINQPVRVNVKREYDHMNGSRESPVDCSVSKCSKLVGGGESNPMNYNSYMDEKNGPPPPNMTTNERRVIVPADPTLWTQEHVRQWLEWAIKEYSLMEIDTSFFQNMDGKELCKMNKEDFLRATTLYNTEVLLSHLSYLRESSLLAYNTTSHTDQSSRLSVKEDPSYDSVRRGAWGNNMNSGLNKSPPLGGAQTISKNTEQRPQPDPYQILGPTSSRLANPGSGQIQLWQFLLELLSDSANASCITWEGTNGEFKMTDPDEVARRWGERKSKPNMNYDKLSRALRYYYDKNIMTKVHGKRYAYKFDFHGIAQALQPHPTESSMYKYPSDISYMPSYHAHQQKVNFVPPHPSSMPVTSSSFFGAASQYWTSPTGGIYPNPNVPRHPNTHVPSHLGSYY
# Procedure, shortened: (§1)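 Each value of binding signal is a hexamer's read frequency for a factor divided by the same hexamer's frequency in the tag-only sample. Barcoded, bead-captured GST fusions of human transcription factors made in yeast were pooled with that sample and incubated with 200 nmole of a random double-stranded 16-mer DNA library in Tris/NaCl/DTT/glycerol buffer at room temperature for 30 min. Washing, 0.1% formaldehyde crosslinking, proximity ligation, PCR and Illumina NextSeq500 sequencing followed.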
# [2] = molecular target: T2, ELK1 (Homo sapiens, UniProt P19419 1-428); settings: protein: recombinant; tags: N-terminal GST; dsDNA, one strand shown
# T2 sequence: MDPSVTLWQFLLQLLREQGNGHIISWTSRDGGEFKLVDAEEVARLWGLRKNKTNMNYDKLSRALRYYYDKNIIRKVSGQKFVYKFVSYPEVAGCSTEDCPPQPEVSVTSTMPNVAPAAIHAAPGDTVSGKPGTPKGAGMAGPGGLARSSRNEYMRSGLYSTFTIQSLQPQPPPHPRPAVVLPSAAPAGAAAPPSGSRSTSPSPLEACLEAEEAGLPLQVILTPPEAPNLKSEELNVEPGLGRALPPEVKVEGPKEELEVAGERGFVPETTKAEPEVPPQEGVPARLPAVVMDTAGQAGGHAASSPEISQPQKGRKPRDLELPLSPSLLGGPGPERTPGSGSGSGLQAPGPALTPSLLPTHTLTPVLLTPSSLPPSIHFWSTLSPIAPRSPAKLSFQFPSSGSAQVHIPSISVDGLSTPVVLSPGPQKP
# Procedure, shortened: as §1
# [3] = molecular target: T3, GABPA (Homo sapiens, UniProt Q06546 1-454); settings: protein: recombinant; tags: N-terminal GST; dsDNA, one strand shown
# T3 sequence: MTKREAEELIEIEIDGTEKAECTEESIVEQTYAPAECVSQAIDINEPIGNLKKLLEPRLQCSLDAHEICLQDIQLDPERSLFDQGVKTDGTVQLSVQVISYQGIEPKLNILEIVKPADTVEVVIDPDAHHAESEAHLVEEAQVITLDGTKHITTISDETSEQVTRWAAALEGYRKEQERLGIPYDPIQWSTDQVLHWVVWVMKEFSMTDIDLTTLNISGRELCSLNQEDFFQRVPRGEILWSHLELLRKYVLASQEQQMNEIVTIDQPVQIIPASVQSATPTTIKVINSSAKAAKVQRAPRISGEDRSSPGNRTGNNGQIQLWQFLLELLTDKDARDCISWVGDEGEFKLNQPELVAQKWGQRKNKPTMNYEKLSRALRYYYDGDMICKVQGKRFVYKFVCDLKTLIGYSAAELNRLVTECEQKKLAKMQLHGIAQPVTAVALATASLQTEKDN
# Procedure, shortened: as §1
# [4] = molecular target: T4, ERG (Homo sapiens, UniProt P11308 1-479); settings: protein: recombinant; tags: N-terminal GST; dsDNA, one strand shown
# T4 sequence: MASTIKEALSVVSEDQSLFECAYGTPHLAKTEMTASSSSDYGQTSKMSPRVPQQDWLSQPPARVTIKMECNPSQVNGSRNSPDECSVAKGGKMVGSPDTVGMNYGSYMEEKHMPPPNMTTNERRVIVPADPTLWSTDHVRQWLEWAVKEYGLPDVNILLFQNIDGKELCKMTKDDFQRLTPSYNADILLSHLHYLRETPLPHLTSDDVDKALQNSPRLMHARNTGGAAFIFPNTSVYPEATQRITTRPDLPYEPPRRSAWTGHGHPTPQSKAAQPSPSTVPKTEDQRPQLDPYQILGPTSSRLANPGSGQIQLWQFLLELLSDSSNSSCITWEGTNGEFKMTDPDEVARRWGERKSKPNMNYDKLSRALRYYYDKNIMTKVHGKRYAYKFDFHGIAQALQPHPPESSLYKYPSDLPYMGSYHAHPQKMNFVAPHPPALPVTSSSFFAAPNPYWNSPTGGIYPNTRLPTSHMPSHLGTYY
# Procedure, shortened: as §1
# [5] = molecular target: ELF1 (Homo sapiens, UniProt P32519 1-619); settings: protein: recombinant; tags: N-terminal GST; dsDNA, one strand shown
# Procedure, shortened: as §1
# [6] = molecular target: T5, EHF (Homo sapiens, UniProt Q9NZC4 1-300); settings: protein: recombinant; tags: N-terminal GST; dsDNA, one strand shown
# T5 sequence: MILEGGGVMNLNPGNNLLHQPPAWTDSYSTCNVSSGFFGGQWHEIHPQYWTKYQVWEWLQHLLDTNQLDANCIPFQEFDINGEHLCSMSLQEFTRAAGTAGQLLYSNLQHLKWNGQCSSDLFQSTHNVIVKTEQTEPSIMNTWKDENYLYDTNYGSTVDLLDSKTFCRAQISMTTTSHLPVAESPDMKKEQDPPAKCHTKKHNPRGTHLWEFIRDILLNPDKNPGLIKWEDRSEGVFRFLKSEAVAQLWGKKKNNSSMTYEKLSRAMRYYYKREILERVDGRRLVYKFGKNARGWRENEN
# Procedure, shortened: as §1
# [7] = molecular target: SPI1 (Homo sapiens, UniProt P17947 1-270); settings: protein: recombinant; tags: N-terminal GST; dsDNA, one strand shown
# Procedure, shortened: as §1
# [8] = molecular target: SPIB (Homo sapiens, UniProt Q01892 1-262); settings: protein: recombinant; tags: N-terminal GST; dsDNA, one strand shown
# Procedure, shortened: as §1
# [9] = molecular target: T6, ELK3 (Homo sapiens, UniProt P41970 1-407); settings: protein: recombinant; tags: N-terminal GST; dsDNA, one strand shown
# T6 sequence: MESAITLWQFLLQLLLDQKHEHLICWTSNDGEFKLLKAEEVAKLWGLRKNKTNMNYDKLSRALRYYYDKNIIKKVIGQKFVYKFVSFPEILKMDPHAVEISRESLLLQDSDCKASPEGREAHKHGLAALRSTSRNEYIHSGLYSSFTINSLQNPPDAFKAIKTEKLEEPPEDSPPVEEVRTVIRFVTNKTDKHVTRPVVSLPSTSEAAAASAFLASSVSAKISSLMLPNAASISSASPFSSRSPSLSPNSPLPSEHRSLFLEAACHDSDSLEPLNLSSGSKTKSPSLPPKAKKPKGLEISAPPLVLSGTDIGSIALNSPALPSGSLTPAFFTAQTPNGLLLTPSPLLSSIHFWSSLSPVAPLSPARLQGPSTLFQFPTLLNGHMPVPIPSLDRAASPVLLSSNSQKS
# Procedure, shortened: as §1
# [10] = molecular target: T7, FEV (Homo sapiens, UniProt Q99581 1-238); settings: protein: recombinant; tags: N-terminal GST; dsDNA, one strand shown
# T7 sequence: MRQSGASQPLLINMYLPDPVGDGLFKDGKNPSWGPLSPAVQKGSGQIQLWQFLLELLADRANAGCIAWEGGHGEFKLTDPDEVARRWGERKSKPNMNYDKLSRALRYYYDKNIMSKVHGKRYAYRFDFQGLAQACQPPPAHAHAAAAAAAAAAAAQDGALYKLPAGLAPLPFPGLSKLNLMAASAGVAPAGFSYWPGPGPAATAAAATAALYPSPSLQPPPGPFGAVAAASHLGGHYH
# Procedure, shortened: as §1
# [11] = molecular target: ETV5 (Homo sapiens, UniProt P41161 1-510); settings: protein: recombinant; tags: N-terminal GST; dsDNA, one strand shown
# Procedure, shortened: as §1
# [12] = molecular target: HSF1 (Homo sapiens, UniProt Q00613 1-529); settings: protein: recombinant; tags: N-terminal GST; chain copies: 3; dsDNA, one strand shown
# Procedure, shortened: as §1
# [13] = molecular target: T8, SPIC (Homo sapiens, UniProt Q8N5J4 1-248); settings: protein: recombinant; tags: N-terminal GST; dsDNA, one strand shown
# T8 sequence: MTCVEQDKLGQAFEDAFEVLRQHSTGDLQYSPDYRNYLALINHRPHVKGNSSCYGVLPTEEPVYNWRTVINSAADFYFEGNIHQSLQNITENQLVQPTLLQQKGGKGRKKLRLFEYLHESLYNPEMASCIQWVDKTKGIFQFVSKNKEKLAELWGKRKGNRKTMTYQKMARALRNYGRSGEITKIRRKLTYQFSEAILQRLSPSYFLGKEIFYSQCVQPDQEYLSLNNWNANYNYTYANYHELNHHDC
# Procedure, shortened: as §1
# [14] = molecular target: ELF4 (Homo sapiens, UniProt Q99607 1-663); settings: protein: recombinant; tags: N-terminal GST; dsDNA, one strand shown
# Procedure, shortened: as §1
# [15] = molecular target: T9, ELK4 (Homo sapiens, UniProt P28324-2 1-405); settings: protein: recombinant; tags: N-terminal GST; dsDNA, one strand shown
# T9 sequence: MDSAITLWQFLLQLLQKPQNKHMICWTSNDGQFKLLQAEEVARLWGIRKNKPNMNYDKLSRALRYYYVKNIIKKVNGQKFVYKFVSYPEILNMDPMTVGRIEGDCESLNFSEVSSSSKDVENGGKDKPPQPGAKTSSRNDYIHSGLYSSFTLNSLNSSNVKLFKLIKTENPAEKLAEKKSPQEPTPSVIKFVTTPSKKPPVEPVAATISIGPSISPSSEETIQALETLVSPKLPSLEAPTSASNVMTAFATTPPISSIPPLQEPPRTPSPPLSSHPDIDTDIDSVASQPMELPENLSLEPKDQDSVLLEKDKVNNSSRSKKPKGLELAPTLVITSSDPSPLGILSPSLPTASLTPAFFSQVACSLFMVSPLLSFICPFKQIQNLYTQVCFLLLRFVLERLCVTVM
# Procedure, shortened: as §1
# [16] = molecular target: T10, ETV2 (Homo sapiens, UniProt O00321 1-342); settings: protein: recombinant; tags: N-terminal GST; dsDNA, one strand shown
# T10 sequence: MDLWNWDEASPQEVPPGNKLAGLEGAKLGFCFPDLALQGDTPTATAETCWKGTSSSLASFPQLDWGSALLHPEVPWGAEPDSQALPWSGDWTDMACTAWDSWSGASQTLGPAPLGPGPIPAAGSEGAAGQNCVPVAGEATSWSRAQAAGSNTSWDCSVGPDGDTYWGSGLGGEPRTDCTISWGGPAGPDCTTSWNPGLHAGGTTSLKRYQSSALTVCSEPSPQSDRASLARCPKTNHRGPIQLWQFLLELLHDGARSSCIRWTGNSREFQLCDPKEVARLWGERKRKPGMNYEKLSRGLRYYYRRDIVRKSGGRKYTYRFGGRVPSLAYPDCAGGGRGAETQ
# Procedure, shortened: as §1
# [17] = molecular target: T11, ELF3 (Homo sapiens, UniProt P78545 1-371); settings: protein: recombinant; tags: N-terminal GST; dsDNA, one strand shown
# T11 sequence: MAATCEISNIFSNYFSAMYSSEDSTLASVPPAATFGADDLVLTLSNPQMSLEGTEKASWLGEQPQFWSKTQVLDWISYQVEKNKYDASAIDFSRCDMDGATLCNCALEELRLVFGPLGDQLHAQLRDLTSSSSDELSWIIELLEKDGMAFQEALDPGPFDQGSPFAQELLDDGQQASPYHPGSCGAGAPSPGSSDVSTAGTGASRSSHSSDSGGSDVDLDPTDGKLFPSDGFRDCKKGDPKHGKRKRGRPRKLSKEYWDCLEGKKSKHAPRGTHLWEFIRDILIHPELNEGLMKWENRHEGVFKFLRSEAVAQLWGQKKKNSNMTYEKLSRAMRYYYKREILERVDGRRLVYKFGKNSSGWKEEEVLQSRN
# Procedure, shortened: as §1
# [18] = molecular target: CRX (Homo sapiens, UniProt O43186 1-299); settings: protein: recombinant; tags: N-terminal GST; dsDNA, one strand shown
# Procedure, shortened: as §1
# [19] = molecular target: ETV1 (Homo sapiens, UniProt P50549 1-477); settings: protein: recombinant; tags: N-terminal GST; dsDNA, one strand shown
# Procedure, shortened: as §1
# Sequence of ETV5 (P41161 whole entry): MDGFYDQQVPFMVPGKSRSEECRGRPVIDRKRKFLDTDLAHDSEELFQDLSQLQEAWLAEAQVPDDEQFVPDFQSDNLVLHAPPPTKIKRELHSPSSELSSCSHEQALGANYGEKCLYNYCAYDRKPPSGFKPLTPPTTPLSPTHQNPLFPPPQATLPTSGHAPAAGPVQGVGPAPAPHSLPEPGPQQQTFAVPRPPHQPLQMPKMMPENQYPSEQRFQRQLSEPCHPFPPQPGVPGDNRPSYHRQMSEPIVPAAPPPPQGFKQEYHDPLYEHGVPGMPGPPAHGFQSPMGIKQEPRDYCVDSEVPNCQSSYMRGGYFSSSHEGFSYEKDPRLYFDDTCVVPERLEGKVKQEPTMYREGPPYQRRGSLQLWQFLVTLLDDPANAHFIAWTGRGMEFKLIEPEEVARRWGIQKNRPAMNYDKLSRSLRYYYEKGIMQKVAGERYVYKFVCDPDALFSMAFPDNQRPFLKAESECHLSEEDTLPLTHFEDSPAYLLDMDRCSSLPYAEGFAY
# Sequence of ELF4 (Q99607 whole entry): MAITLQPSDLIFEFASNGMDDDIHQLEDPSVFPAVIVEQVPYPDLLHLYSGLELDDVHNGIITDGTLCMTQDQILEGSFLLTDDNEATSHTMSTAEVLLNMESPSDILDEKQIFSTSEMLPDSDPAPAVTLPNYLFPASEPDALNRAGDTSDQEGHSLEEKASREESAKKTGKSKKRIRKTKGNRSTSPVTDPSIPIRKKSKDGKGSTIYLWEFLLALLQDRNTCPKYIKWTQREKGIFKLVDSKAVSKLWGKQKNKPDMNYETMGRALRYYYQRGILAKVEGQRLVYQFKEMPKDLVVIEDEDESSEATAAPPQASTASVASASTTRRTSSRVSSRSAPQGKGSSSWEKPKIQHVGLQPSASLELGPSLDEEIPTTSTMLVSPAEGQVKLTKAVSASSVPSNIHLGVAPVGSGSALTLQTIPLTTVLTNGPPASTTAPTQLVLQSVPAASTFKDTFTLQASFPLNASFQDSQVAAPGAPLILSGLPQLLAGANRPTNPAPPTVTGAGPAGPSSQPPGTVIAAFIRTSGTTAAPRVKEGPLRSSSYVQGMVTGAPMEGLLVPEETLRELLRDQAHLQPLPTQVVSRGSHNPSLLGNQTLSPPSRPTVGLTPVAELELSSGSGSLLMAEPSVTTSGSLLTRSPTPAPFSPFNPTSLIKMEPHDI
# Sequence of ELF1 (P32519 whole entry): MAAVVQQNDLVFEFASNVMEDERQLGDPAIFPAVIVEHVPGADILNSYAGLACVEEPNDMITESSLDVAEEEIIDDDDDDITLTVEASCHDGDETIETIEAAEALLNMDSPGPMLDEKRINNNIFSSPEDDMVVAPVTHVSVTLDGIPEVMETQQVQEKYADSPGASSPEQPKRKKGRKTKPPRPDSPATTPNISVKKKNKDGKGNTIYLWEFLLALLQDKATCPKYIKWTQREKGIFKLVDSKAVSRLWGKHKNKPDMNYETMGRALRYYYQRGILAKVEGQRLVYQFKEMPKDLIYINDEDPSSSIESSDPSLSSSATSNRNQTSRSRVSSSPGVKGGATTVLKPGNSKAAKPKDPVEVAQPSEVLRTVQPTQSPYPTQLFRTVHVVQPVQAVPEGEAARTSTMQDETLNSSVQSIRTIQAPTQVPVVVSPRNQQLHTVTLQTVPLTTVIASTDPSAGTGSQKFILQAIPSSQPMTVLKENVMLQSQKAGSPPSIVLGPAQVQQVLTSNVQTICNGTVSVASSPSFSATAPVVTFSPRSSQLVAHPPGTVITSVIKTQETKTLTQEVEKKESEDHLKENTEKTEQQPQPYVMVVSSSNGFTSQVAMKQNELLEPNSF
# Sequence of HSF1 (Q00613 whole entry): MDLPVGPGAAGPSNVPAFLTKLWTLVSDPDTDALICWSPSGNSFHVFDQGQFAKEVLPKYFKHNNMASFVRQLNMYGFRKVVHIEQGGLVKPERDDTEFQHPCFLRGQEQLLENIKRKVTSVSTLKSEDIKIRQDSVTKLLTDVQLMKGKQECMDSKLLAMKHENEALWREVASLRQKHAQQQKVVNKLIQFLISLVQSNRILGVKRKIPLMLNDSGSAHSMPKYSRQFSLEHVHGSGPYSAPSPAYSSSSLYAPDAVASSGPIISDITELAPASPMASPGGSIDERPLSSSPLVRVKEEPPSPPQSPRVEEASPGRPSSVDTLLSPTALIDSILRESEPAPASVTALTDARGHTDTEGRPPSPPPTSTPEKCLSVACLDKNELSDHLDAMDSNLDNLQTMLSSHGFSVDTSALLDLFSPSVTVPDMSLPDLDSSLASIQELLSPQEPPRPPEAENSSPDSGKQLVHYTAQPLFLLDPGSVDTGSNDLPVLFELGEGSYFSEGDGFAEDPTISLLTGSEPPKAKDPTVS
# Sequence of CRX (O43186 whole entry): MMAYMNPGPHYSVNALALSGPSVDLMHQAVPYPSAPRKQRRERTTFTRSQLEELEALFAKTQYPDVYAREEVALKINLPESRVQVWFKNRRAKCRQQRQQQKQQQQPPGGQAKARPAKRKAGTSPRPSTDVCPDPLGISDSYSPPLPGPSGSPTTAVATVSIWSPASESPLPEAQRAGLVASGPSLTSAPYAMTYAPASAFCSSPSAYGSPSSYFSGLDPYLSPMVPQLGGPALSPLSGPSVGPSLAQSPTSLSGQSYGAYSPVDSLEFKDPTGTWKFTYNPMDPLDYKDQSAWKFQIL
# Sequence of ETV1 (P50549 whole entry): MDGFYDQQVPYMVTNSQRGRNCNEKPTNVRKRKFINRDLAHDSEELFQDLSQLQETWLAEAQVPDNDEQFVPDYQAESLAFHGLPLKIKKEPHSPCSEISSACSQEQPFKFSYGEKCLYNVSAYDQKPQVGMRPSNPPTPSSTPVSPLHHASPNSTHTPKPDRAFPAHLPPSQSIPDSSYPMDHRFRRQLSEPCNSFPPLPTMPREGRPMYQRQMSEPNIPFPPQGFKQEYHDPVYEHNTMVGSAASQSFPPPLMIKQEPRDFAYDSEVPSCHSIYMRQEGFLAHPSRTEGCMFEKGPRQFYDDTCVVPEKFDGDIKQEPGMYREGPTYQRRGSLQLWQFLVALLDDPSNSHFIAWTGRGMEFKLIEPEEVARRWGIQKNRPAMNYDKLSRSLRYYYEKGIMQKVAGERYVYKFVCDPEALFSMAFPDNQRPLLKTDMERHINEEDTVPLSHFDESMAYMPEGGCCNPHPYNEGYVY
# Sequence of SPIB (Q01892 whole entry): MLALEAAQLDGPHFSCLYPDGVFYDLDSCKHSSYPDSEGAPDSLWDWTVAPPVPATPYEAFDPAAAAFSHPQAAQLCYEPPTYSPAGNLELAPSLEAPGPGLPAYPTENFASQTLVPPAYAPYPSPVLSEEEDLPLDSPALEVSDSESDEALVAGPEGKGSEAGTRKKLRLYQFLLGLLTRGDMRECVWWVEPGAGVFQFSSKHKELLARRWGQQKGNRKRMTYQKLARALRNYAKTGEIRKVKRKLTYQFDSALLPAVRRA
sequence,measurement,setting,value
GCGACT,binding signal,[1],"1.15 fold enrichment (6-mer frequency, TF over GST control)"
same,binding signal,[2],"1.26 fold enrichment (6-mer frequency, TF over GST control)"
same,binding signal,[3],"1.13 fold enrichment (6-mer frequency, TF over GST control)"
same,binding signal,[4],"1.24 fold enrichment (6-mer frequency, TF over GST control)"
same,binding signal,[5],"1.22 fold enrichment (6-mer frequency, TF over GST control)"
same,binding signal,[6],"1.21 fold enrichment (6-mer frequency, TF over GST control)"
same,binding signal,[7],"1.2 fold enrichment (6-mer frequency, TF over GST control)"
same,binding signal,[8],"1.33 fold enrichment (6-mer frequency, TF over GST control)"
same,binding signal,[9],"1.25 fold enrichment (6-mer frequency, TF over GST control)"
same,binding signal,[10],"1.31 fold enrichment (6-mer frequency, TF over GST control)"
same,binding signal,[11],"1.28 fold enrichment (6-mer frequency, TF over GST control)"
same,binding signal,[12],"1.11 fold enrichment (6-mer frequency, TF over GST control)"
same,binding signal,[13],"1.28 fold enrichment (6-mer frequency, TF over GST control)"
same,binding signal,[14],"1.13 fold enrichment (6-mer frequency, TF over GST control)"
same,binding signal,[15],"1.28 fold enrichment (6-mer frequency, TF over GST control)"
same,binding signal,[16],"1.55 fold enrichment (6-mer frequency, TF over GST control)"
same,binding signal,[17],"1.05 fold enrichment (6-mer frequency, TF over GST control)"
same,binding signal,[18],"1.14 fold enrichment (6-mer frequency, TF over GST control)"
same,binding signal,[19],"1.22 fold enrichment (6-mer frequency, TF over GST control)"
